{"source": "PubChem BioAssay (NCI)", "note": "This is part of a sample that, as a whole, favours compounds with a hit. Of some 83,000 tested, about 20% had one in any assay.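 Interpretation: 100, growth as untreated; towards 0, rising growth inhibition; 0, no net growth; 0 to -100, cell death. Compounds scoring below 10 were considered active.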 Active and inactive are the calls of the source."}
{"test_system": "SK-MEL-5 melanoma", "assay": "NCI-60 one-dose screen, 48 h (100 = growth as untreated, 0 = no growth, -100 = all killed)", "settings": "10 µM unless noted", "procedure": "Growth inhibition of the SK-MEL-5 human tumor cell line is measured as a screen for anti-cancer activity. Cells are grown in 96 well plates and exposed to the test compound for 48 hours. Compounds are tested at a single concentration, which is 10^-5 M for most compounds. The reported endpoint is percent growth (GI% or GIPRCNT), where numbers from 0 - 100% represent growth inhibition, and numbers from -100% - 0 represent cell death. For example, a value of 40 represents 60% growth inhibition. A value of 0 means no net growth occurred over the course of the experiment. A value of -40 indicates 40% of cells at the beginning of the experiment died by the end of the experiment. A value of -100 means all cells are dead at the end of the experiment.\nNCI-60 Human Tumor Cell Lines Screen was performed using the standard one-dose NCI protocol, which is described in more detail at https://dtp.cancer.gov/discovery_development/nci-60/default.htm.\nCompounds with GIPRCNT values below 10 were considered active. Activity score was based on GIPRCNT using the following formula: […]\nScore is 0 for GIPRCNT values of 100 or above, 50 for GIPRCNT values of 0, and 100 for GIPRCNT values of -100."}
{"smiles": "Cc1nc2c(=O)[nH]c(SCC(=O)Nc3cccc(F)c3)nc2[nH]c1=O", "growth": "102% (inactive)"}
{"smiles": "C=C1C(=O)O[C@H]2[C@H]1CC/C(COC(=O)CSCCSCC(=O)OC/C1=C/CC[C@@]3(C)O[C@H]3[C@H]3OC(=O)C(=C)[C@@H]3CC1)=C\\CC[C@@]1(C)O[C@@H]21", "growth": "78.4% (inactive)"}
{"smiles": "COc1cc(NC(C)CCCNC(C)C)c2ncccc2c1OC", "note": "(stereo not given)", "growth": "97.9% (inactive)"}
{"smiles": "CNC(=O)c1c(NC(=O)c2ccc(C(F)(F)F)cc2)sc2c1CCC(=O)C2", "growth": "-71.6% (active)"}
{"smiles": "CCCCCCCCCCCCCCCCCCOc1ccccc1CC(=O)NCC[N+]1(C)CCCC1", "growth": "73% (inactive)"}
{"smiles": "CCOC(=O)c1c(NC(=O)c2ccc(C(C)C)cc2)sc2c(CN(C)C)c(O)ccc12", "growth": "80.7% (inactive)"}
{"smiles": "COc1cc(-c2nc3cc(Cl)c(Cl)cc3[nH]2)ccc1OCC(=O)N=Nc1c(O)[nH]c2ccc([N+](=O)[O-])cc12", "growth": "85.1% (inactive)"}
{"smiles": "Oc1ccc(CCn2c(O)c(/C=C3\\CN=c4ccccc4=N3)sc2=S)cc1", "growth": "88.3% (inactive)"}
{"smiles": "COc1cccc([C@H]2c3[nH]c4ccccc4c3C[C@H]3C(=O)N(CCCCCCC(=O)NO)CC(=O)N23)c1", "growth": "49.8% (inactive)"}
{"smiles": "O=C(Nn1c2c(sc1=Nc1ccccc1)C(=O)c1ccccc1C2=O)c1cc2ccc1CCc1ccc(cc1)CC2", "growth": "39.7% (inactive)"}
{"smiles": "CCOC(=O)CSc1ncnc2c1c(-c1ccccc1)c(-c1ccccc1)n2-c1ccc(C)cc1", "growth": "44.9% (inactive)"}
{"smiles": "O=C(CCCCC1CCSS1)Nc1ncnc2n[nH]c(-c3ccc(Oc4ccccc4)cc3)c12", "note": "(stereo not given)", "growth": "87.9% (inactive)"}
{"smiles": "Oc1c(Cl)cc(Cl)cc1/C=N/Nc1nnc(N/N=C/c2cc(Cl)cc(Cl)c2O)c2ccccc12", "growth": "-46.8% (active)"}
{"smiles": "O=C(CSc1nnc2n1S(=O)(=O)c1ccccc1N2c1ccccc1)Nc1nc2ccc(F)cc2s1", "growth": "87.7% (inactive)"}
{"smiles": "C=C1C(=O)O[C@H]2[C@H]1CC/C(COC(=O)NCc1ccc(Cn3c(=O)sn(CCI)c3=O)cc1)=C\\CC[C@@]1(C)O[C@@H]21", "growth": "98.8% (inactive)"}
{"smiles": "O=C1Nc2ccc(I)cc2C1=O", "growth": "101% (inactive)"}
{"smiles": "CC(=O)[C@@H]1CCC=C2CC[C@]3(C)[C@@H](CC[C@@H]4[C@@]5(C)CCCNC(C)(C)[C@@H]5CC[C@]43C)[C@H]21", "growth": "64.2% (inactive)"}
{"smiles": "N#CC1=C(c2ccc(Cl)cc2)Nc2c(c(-c3ccc(Cl)cc3)nn2-c2ccccc2)C12C(=O)Nc1ccc(Cl)cc12", "note": "(stereo not given)", "growth": "78.7% (inactive)"}
{"smiles": "CC1=C(CCC(C)N(C)Cc2ccc(OCCCN3CCCC3)cc2)C(C)(C)CCC1", "note": "(stereo not given)", "growth": "-93.7% (active)"}
{"smiles": "CCOC(=O)c1nc(Nc2ccc(NC(=O)Nc3ccc(F)cc3)cc2)c2ccccc2n1", "growth": "93.9% (inactive)"}
{"smiles": "O=C(c1ccc(Cl)cc1)N1CCN(c2ccnc3cc(Cl)ccc23)CC1", "growth": "90.8% (inactive)"}
{"smiles": "CCn1cc(C(=O)N/N=C/c2cccs2)c(=O)c2cc(F)c(N3CCNC(C)C3)c(F)c21", "note": "(stereo not given)", "growth": "69.8% (inactive)"}
{"smiles": "O=C(Nc1nn(-c2ccc(Cl)cc2Cl)nc1-c1ccccc1)c1ccccc1", "growth": "110% (inactive)"}
{"smiles": "COC(C(=O)[C@@H](O)[C@@H](C)O)[C@@H]1Cc2cc3cc(O[C@H]4C[C@@H](O[C@H]5C[C@@H](O)[C@H](O)C(C)O5)[C@H](O)C(C)O4)cc(O)c3c(O)c2C(=O)[C@H]1O[C@H]1C[C@@H](O[C@H]2C[C@@H](O[C@H]3C[C@@H](OC)[C@H](O)C(C)O3)[C@@H](O)C(C)O2)[C@H](O)C(C)O1", "note": "(stereo not given in full)", "growth": "14.6% (inactive)"}
{"smiles": "O=C(Nc1ccc(NC(=O)c2cc(=O)[nH]c3ccccc23)cc1)Nc1cccc(C(F)(F)F)c1", "growth": "69.9% (inactive)"}
{"smiles": "Cn1c(=O)c2[nH]c(N/N=C/c3ccccc3Br)nc2n(C)c1=O", "growth": "103% (inactive)"}
{"smiles": "COc1cc(/C=C\\c2cc(/C=C\\c3ccc(O)c(OC)c3)n(C(=O)COc3ccc(Cl)cc3Cl)n2)ccc1O", "growth": "-12.9% (active)"}
{"smiles": "CN(C)CCNC(=O)c1cccc(-c2cnc3ccc(-c4ccc5c(c4)OCO5)nn23)c1", "growth": "90.8% (inactive)"}
{"smiles": "CN1C(=O)N(C)C2Nn3c(s/c(=C\\c4ccc(C(F)(F)F)cc4)c3=O)=NC21", "note": "(stereo not given)", "growth": "99.5% (inactive)"}
{"smiles": "COc1cc(CNS(=O)(=O)c2ccc(C)cc2)ccc1OCc1cn(-c2ccc(F)cc2)nn1", "growth": "56.7% (inactive)"}
{"smiles": "COc1ccc(-c2csc(NC(=O)CSc3nc(-c4ccccc4)cc(=O)[nH]3)n2)cc1", "growth": "-16.5% (active)"}
{"smiles": "O=C(NNC(=O)c1ccc(-n2cc(-c3ccccc3)nn2)cc1)Nc1ccccc1", "growth": "100% (inactive)"}
{"smiles": "Cn1ccnc1C(=O)C(=O)Nc1ccc(CC(=O)Nc2ccccc2)cc1", "growth": "101% (inactive)"}
{"smiles": "CCN(CC)c1nc(SCc2ccccc2Cl)ncc1C", "growth": "83.8% (inactive)"}
{"smiles": "CCN(CC)CCSc1nc(-c2ccccc2)c(C#N)c(=O)[nH]1", "growth": "85.1% (inactive)"}
{"smiles": "Cc1cc(=O)[nH]c2c(C#N)cnn12", "growth": "99.4% (inactive)"}
{"smiles": "C=CCc1c2c(c(OC)c3ccoc13)C(=O)/C(=C/c1ccccc1OC)O2", "growth": "98% (inactive)"}
{"smiles": "O=S(=O)(NCCCNc1nccc(-c2c(-c3ccc(F)c(O)c3)nc3occn23)n1)c1ccccc1", "growth": "63% (inactive)"}
{"smiles": "Cc1ccc2c3c(c(=O)[nH]c2c1)C1(C(C#N)=C(N)O3)c2cc(Br)ccc2-c2ccc(Br)cc21", "growth": "61.4% (inactive)"}
{"smiles": "CCN1C(=O)N(CC)C2C1NN=c1s/c(=C\\c3cccc([N+](=O)[O-])c3)c(=O)n12", "note": "(stereo not given)", "growth": "-5.71% (active)"}
